{
  "source": "PubChem BioAssay AID1671190",
  "about": "(National Center for Advancing Translational Sciences (NCATS), 2021)",
  "note": "The campaign covered roughly 580,000 compounds. About 6,100 (1.1%) were called active. Entries that show only a call come without a potency. Another 15% or so got no clear call; they are omitted. The call rests on the fitted dose curve; in most records, active means well fitted inhibition curve with a large enough effect; inconclusive means small, poorly fitted or top-dose-only effect, or another doubt; inactive means no such curve, though single readings can be large or run the other way. For the sample, actives were picked, then their nearest neighbours and some compounds at random. Potency means the concentration at half of the fitted maximal effect.",
  "data": [
    {"molecular_target": "Polyunsaturated fatty acid lipoxygenase ALOX12 (Homo sapiens) (UniProt P18054)", "sequence (P18054 whole entry, looked up)": "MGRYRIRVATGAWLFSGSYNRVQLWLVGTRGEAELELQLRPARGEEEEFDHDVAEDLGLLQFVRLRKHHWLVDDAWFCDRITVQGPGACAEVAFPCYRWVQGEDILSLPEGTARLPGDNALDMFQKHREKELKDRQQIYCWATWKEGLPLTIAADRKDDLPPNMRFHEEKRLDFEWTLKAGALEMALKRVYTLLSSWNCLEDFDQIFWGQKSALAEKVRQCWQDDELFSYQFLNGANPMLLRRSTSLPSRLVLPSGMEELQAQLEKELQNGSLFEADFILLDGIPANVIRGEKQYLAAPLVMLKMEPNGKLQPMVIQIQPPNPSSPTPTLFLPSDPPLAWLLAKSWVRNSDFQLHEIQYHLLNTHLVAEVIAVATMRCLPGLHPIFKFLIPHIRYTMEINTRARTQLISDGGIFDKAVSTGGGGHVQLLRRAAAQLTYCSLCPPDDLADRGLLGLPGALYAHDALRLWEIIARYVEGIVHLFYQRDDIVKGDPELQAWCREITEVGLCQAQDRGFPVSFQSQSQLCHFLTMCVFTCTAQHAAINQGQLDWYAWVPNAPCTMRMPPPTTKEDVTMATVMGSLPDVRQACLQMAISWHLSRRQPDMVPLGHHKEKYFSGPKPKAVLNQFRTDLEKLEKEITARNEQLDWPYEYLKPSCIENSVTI", "assay": "Primary qHTS assay for inhibitors of human arachidonate 12S-lipoxygenase (ALOX12): Round 2", "settings": "purified 12hLO, xylenol orange hydroperoxide absorbance; series mostly up to 108 µM", "description": "Assay Provider: Theodore R. Holman Ph.D. University of California, Santa Cruz, California Human lipoxygenase 12hLO is a member of the closely related lipoxygenase family of enzymes which catalyze the site-specific oxidation of arachidonic acid to various hormone precursor molecules and as such is a candidate for drug development in a variety of disease areas, such as cancer and inflammation. Inhibition of 12hLO activity was screened by utilizing arachidonic acid as a substrate. The extent of hydroperoxide product formation was measured by a secondary chromogenic reaction in which xylenol orange (XO, Sigma-Aldrich, cat. number 39,818-7) reacts with the ferric ions produced from the reaction between the hydroperoxide and ferrous ions. The Fe (III)-XO complex is characterized with red-shifted absorbance at 560 nm. A purified preparation of human 12hLO was supplied by Dr. Holman laboratory, University of California, Santa Cruz.\nPROTOCOL TABLE SEQUENCE No. (e.g., 1, 2, 3, etc.); […] (e.g., Cells, Incubation, Reagent, etc.); VALUE; DESCRIPTION 1; Enzyme; 3 uL; 150 nM 12hLO enzyme solution dispensed in 1536-well Greiner black, clear bottom plates. 2; Compound; 23 nL; compounds and controls were added. 3; Incubate; 15 min; room temperature. 4; Substrate; 1 uL; 40 uM arachidonic acid (final concentration). 5; Incubate; 30 min; room temperature. 6; Reagent; 4 uL; Fe-XO solution was added to each well. 7; Incubation; 30 min; room temperature 8; Detector; absorbance; Read 1 at 405 nm absorbance using ViewLux (Perkin-Elmer) CCD imager. 9; Detector; absorbance; Read 2 at 573 nm absorbance using ViewLux (Perkin-Elmer) CCD imager. NOTES (numbers refer to sequence above) 1; 150 nM 12hLO (final concentration) in buffer solution (25 mM Hepes, 0.01% Triton X-100, pH 7.0) was dispensed in columns 1, 2, 5-48. Column 1 is neutral (100% activity). Buffer only was dispensed in columns 3 and 4 as no enzyme negative controls. The plates were covered with metal lids with gas-exchange holes. 2; Compounds were pin transferred via a Kalypsys Pin Tool (Wako USA) in column 5-48. Control compound was transferred in column 2, titration of nordihydroguaiaretic acid (NDGA, Sigma-Aldrich, N5023) with top concentration of 20 mM in DMSO then 1:3 dilution in duplicate. Dilution factor of 23 nL into 4 uL final assay volume. 3; Covered assay plates were incubated for 15 min at room temperature. 4; Substrate was added to start the reaction; 40 uM arachidonic acid (Sigma-Aldrich, St. Louis, MO) was dispensed throughout the plate. 6; Chromogenic detection reagent solution (divalent iron/xylenol orange, Fe-XO) was added to each well: 200 uM xylenol orange, 300 uM ferrous ammonium sulfate prepared freshly in 50 mM sulfuric acid. 8, 9; Two absorbance readouts were obtained at 405 nm and at 573 nm using a ViewLux high-throughput CCD plate imager (Perkin-Elmer). The 573 to 405 (Read 2 / Read 1) absorbance ratio was used to compute reaction progress.", "values": [
      {"smiles": "Cc1cc(C)c2oc(C(=O)Nc3ccc(S(=O)(=O)N4CCCCCC4)cc3)cc(=O)c2c1", "Potency": "inactive"},
      {"smiles": "Cc1cccc(CN2CCN(C3CN(Cc4cn(Cc5ccccc5F)nn4)S(=O)(=O)C3)CC2)c1", "note": "(centres undefined)", "Potency": "inactive"},
      {"smiles": "COc1ccc(C(=O)/C=C/c2cccc(OC(=O)C3CC3)c2)cc1", "Potency": "inactive"},
      {"smiles": "O=C(O)COc1ccc(-c2nccc3c2C(=O)N(Cc2c[nH]c4ccccc24)CC(COc2ccc(F)c(F)c2)O3)cc1", "note": "(centres undefined)", "Potency": "inactive"},
      {"smiles": "Cc1cc(/C=N/NC(N)=O)c(C)n1C1CCCCC1", "Potency": "inactive"},
      {"smiles": "COc1ccc(/C(O)=C2\\C(=O)C(=O)N(Cc3ccco3)C2c2ccc(OC)cc2OC)cc1", "note": "(centres undefined)", "Potency": "14.1 µM (active)"},
      {"smiles": "COc1ccc(-n2nnc(C(=O)NCc3ccccc3)c2N)cc1OC", "Potency": "inactive"},
      {"smiles": "Cc1c(NC(=S)NC(=O)CCc2ccccc2)c(=O)n(-c2ccccc2)n1C", "Potency": "inactive"},
      {"smiles": "COc1ccc(C(=O)NCc2nnc3cc(-c4nc(C)no4)ccn23)cc1", "Potency": "inactive"},
      {"smiles": "C[N+](C)(C)CC#CCCCC#CC[N+](C)(C)C", "Potency": "11.2 µM (active)"},
      {"smiles": "CCOc1ccccc1OCCN", "Potency": "inactive"},
      {"smiles": "Cc1ccccc1N1CCN(S(=O)(=O)c2ccc3ccccc3c2)CC1", "Potency": "inactive"},
      {"smiles": "NC(=O)C1CCN(C(=O)c2ccc3c(=O)n(Cc4cccc(Br)c4)c(=S)[nH]c3c2)CC1", "Potency": "44.7 µM (active)"},
      {"smiles": "O=C1CCN(C(=O)C2CCN(C(=O)C3COc4ccccc4O3)CC2)CCCCCCN1", "note": "(centres undefined)", "Potency": "inactive"},
      {"smiles": "COCC1CN(C(C)=O)CC12CCN(C(=O)c1n[nH]c(=O)c3ccccc13)CC2", "note": "(centres undefined)", "Potency": "inactive"},
      {"smiles": "COc1ccc(-c2noc([C@@H](C)NCc3ccc(F)cc3)c2C(=O)O)cc1", "Potency": "inactive"},
      {"smiles": "Cc1nc2ccccc2c(C)c1CC(=O)N1CCC(C)CC1", "Potency": "inactive"},
      {"smiles": "O=C(NCc1ccccc1)c1cc(-c2cccc(Cl)c2)on1", "Potency": "inactive"},
      {"smiles": "CC1(OC(=O)C2CCCC2)C(=O)C=C2C=C(c3ccc(C#N)cc3)OC=C2C1=O", "note": "(centres undefined)", "Potency": "10 µM (active)"},
      {"smiles": "Cc1oc(-c2ccccc2)nc1CC(=O)N(C)CC(=O)Nc1cccc2ccccc12", "Potency": "inactive"},
      {"smiles": "CCc1ccc(C=C2SC(=S)NC2=O)cc1", "Potency": "10.9 µM (active)"},
      {"smiles": "O=C(c1ccco1)N1CCC2(CC1)CC(N(Cc1ccccc1)C1CC1)CCO2", "note": "(centres undefined)", "Potency": "inactive"},
      {"smiles": "CCc1nnc(NC(=O)COc2ccc3c(C)cc(=O)oc3c2)s1", "Potency": "inactive"},
      {"smiles": "O=C(Cn1nc2c(cc1=O)CCCCC2)Nc1nc(-c2ccncc2)cs1", "Potency": "inactive"},
      {"smiles": "CC(C)(C)C1C/C(=C/c2ccco2)C(=O)/C(=C/c2ccco2)C1", "note": "(centres undefined)", "Potency": "39.8 µM (active)"},
      {"smiles": "COC(=O)CNC(=O)c1cc2sccc2n1Cc1ccccc1", "Potency": "inactive"},
      {"smiles": "CC(C)NC(=O)c1cccc2c1CCCN2CC(=O)NCCc1ccccc1", "Potency": "inactive"},
      {"smiles": "COc1ccc(OC)c(/C=C/C(=O)Oc2ccccc2Cl)c1", "Potency": "inactive"},
      {"smiles": "Cc1ccsc1C1C(C#N)=C(N)OC2=C1C(=O)CC(C)(C)C2", "note": "(centres undefined)", "Potency": "inactive"}
    ]}
  ]
}
